Experimental findings from PubChem BioAssay AID1117361 (Southern Research Institute, 2015) are described below.

SMILES strings stand for the structures. Out of some 3,600 compounds screened, about 900 (25%) were called active. The list is a sample of the results. Results with a measured potency or affinity are listed apart. A number with no mark means an inactive call. How the calls were made is not given here.

In the test the target is Protein Tat (Human immunodeficiency virus type 1 group M subtype B (isolate HXB2)) (UniProt P04608). Description: HIV-1 Tat–TAR interaction blockers – biochemical, fluorescence polarization, FAM-labeled TAR RNA, counter-screen for Vif-APOBEC3G degradation inhibitor project, dose response (AID 1117361). The note with it: Tat-TAR RNA binding; series mostly up to 100 µM; inhibition: at the top concentration.
As usually defined, the inhibition is the relative decrease from the control value, in per cent. With `O=C(Nc1ccc(F)cc1F)NC1CCN(S(=O)(=O)c2ccc(F)cc2)CC1`, the “inhibition” value was 4.12%.
On to `Cc1nc(-c2noc(-c3ccccc3Cl)n2)c(C(F)(F)F)o1`, for which the molecule was called inactive.
For `O=C(Cn1cncn1)N/N=C/c1ccccc1Cl`, the “inhibition” value was 0.82%.
Turning to `CCOc1cccc(-c2cc(=O)[nH][nH]2)c1`, the outcome was inactive.
As to `Cc1csc(NC(=O)C(NS(=O)(=O)c2ccc(Br)s2)c2ccccc2)n1` (stereo not given), the “inhibition” value is 0.68%.
In the case of `CCOC(=O)c1c(C)[nH]c(C(=O)OCC(=O)Nc2sc(C(=O)N(C)C)c(C)c2C(=O)OCC)c1C`, the “inhibition” value was 12.4%.
For `CC(=O)c1c(C)[nH]c(C(=O)OCC(=O)C(C)(C)C)c1C`, the molecule was called inactive.
Consider `CCCOc1ccc2oc(=O)c3c(c2c1)CCCN3C(=O)CN1CCc2ccccc2C1`, for which the “inhibition” value was 4.77%.
For `COC1=CC(=O)C(C2CC(=O)c3c(O)cc(O)cc3O2)=CC1=O` (stereo not given), the “inhibition” value is 3.01%.
Take `COc1cc(Cl)c(C)cc1NC(=O)COc1cc(C)nc(C(C)C)n1`: the “inhibition” value is 1.35%.
On to `O=C(CCC(=O)N1CCN(S(=O)(=O)c2ccccc2)CC1)NC1CCCc2ccccc21` (stereo not given), for which the “inhibition” value was 1.36%.
On to `CCOc1ccc(-c2nc(CN3CCCCC3CCn3cccn3)c(C)o2)cc1` (stereo not given), for which the outcome was inactive.
Same read-out and setting: to `N#CCSc1nc2sc3c(c2c(=O)n1C1CCCCC1)CCCC3` belongs “inactive”.
Take `CN(C)[C@H]1N(C(=O)c2ccc(Br)cc2)N=C2c3ccccc3S(=O)(=O)N21`: the “inhibition” value was 4.73%.
For `COc1cc(C2NC(=O)NC(C)=C2C(=O)OCC2CCCO2)ccc1O` (stereo not given), the “inhibition” value was 8.19%.
With `COc1ccc(NC(=S)N(CCCN2CCCC2)Cc2ccco2)cc1`, the outcome was inactive.
On to `CCCCCC(=O)N1C[C@@H](n2cc(C3CC3)nn2)[C@H](O)C[C@@H]1c1ccc(C)cc1`, for which the “inhibition” value is 9.02%.
For `O=C(O)CCN1CCOCC1`, the “inhibition” value was 0.68%.
For the molecule `COc1cccc(OC)c1C(=O)NC(C)C12CC3CC(CC(C3)C1)C2` (stereo not given), the “inhibition” value is 8.87%.
On to `O=C1OC(c2ccc(Br)cc2)=N/C1=C\N1CCCCC1`, for which the “inhibition” value was 2.7%.
As for `Brc1ccc(-c2nnc(-c3cccc(Br)c3)o2)cc1`, the molecule was called inactive.
Consider `CCn1c(SC(C)C)nnc1-c1cc(-c2ccccc2)sc1N`, for which the “inhibition” value is 9.07%.
Still for that read-out and setting: to `COCCNC(=O)Cn1ncc2ccsc2c1=O` belongs 2.03%.
Take `Cc1ccc(OCCC(=O)OCC(=O)c2ccc3c(c2)NC(=O)CO3)cc1`: the molecule was classed as inactive.
`Cc1ccc(S(=O)(=O)CCC(=O)Nc2ccc3c(c2)OCO3)cc1`: the “inhibition” value is 6.76%.
Still for that read-out and setting: for `CCC(C)[C@@H](C(=O)Nc1ccc2c(c1)OCO2)N1Cc2ccccc2C1=O` (stereo not given in full) the value was 2.7%.
Take `CCc1ccc(NC(=O)COC(=O)CCc2nc3cc(S(=O)(=O)N(CC)CC)ccc3n2C)cc1`: the call was inactive.
Regarding `Cc1ccc(S(=O)(=O)NCCC(=O)N2CCN(C/C=C/c3ccccc3)CC2)cc1`, the molecule was classed as inactive.
In the case of `O=C(CSc1nc2ccccc2c(=O)n1NC(=O)c1ccccc1)c1ccccc1`, the “inhibition” value is 1.36%.
As to `CCCc1cc(=O)[nH]c(SCC(=O)c2c(C)[nH]c3ccccc23)n1`, the call was inactive.
With `COc1ccc(CC(NC(C)=O)C(=O)NC2CCN(S(=O)(=O)c3cccc4ccccc34)CC2)cc1OC` (stereo not given), the “inhibition” value is 3.38%.
`COc1c(F)c(F)c(C(=O)Nc2ccc3oc(-c4ccncc4)nc3c2)c(F)c1F`: the “inhibition” value was 7.43%.
As for `CCOC(=O)C1=C(C)NC2=C(C(=O)CC(C)(C)C2)C1c1ccsc1` (stereo not given), the call was inactive.
Regarding `CCN(CC)c1ccc(C2NC(=O)NC(C)=C2C(=O)Nc2ccccc2)cc1` (stereo not given), the “inhibition” value is 15.7%.
With `CCOC(=O)c1c(O)c2ccccc2n(-c2ccccc2)c1=O`, the “inhibition” value was 11.5%.
For the molecule `CCn1c(=O)c(C(=O)NCc2ccccn2)c(O)c2ccccc21`, the “inhibition” value is 0.68%.
Still for that read-out and setting: for `O=C(CSc1nccn1Cc1ccccc1)Nc1nccs1` the value was 14.2%.
Take `CC(C)(C)OC(=O)NC(CCNC=C1C(=O)OC(C)(C)OC1=O)C(=O)O` (stereo not given): the result was inactive.
In the case of `O=C(Cc1ccc2c(c1)OCCO2)N1CCN(S(=O)(=O)c2cccs2)CC1`, the outcome was inactive.
As for `CC(=O)Nc1nnc(C)s1`, the outcome was inactive.
Regarding `COc1ccc(CNc2nc3ccccc3n2C)c(O)c1`, the result was inactive.
Take `COc1ccc(-c2nnc(-c3ccc(N)cc3)o2)cc1`: the “inhibition” value was 4.34%.
Regarding `O=C(NCCc1ccncc1)Nc1ccccc1Cl`, the molecule was classed as inactive.
As to `O=C(CCCNS(=O)(=O)c1cccc2nsnc12)NCc1ccccc1`, the “inhibition” value is 2.73%.
With `Cc1onc(-c2ccccc2)c1C(=O)NCc1cccs1`, the “inhibition” value was 5.46%.
As to `O=C(NCc1ccco1)c1cc(-c2cccc(Cl)c2)on1`, the “inhibition” value was 15%.
In the case of `Cc1cc2oc(=O)cc(C)c2c(=O)o1`, the “inhibition” value was 23.9%.
Still for that read-out and setting: to `CS(=O)(=O)N1CCc2cc(C(=O)OCC(=O)c3ccccc3)ccc21` belongs 6.76%; to `CCOC(=O)c1c(NC(=O)Cn2cc([N+](=O)[O-])cn2)sc2c1CCC2`, 4.05%; to `CCOC(=O)c1c(NC(C)=O)sc2c1CCCNC2=O`, 2.7%.
On the same count and under the same terms, for `COc1ccc(C)cc1NC(=O)C1CC(=O)OC12CCCCC2` (stereo not given) the value was 5.41%; for `Cc1cccc(S(=O)(=O)c2c(N)n(/N=C/c3ccco3)c3nc4ccccc4nc23)c1`, 7.43%.
For the molecule `Nc1c(S(=O)(=O)c2ccccc2)c2nc3ccccc3nc2n1/N=C/c1ccco1`, the molecule was called inactive.
For `CC(=O)N1c2c(cc(Br)cc2S(=O)(=O)N2CCOCC2)CC1C` (stereo not given), the “inhibition” value is 8.11%.
Turning to `CCC(C)(C)n1nnnc1C(c1cc2cc(C)ccc2[nH]c1=O)N1CCCc2ccccc21` (stereo not given), the “inhibition” value was 3.48% [at 50 µM].
For the molecule `COc1ccc2cc(C(c3nnnn3C3CCCC3)N3CCc4ccccc4C3)c(=O)[nH]c2c1` (stereo not given), the “inhibition” value is 26.4%.
In the case of `COC(=O)c1ccc(S(=O)(=O)N2CCN(CCO)CC2)n1C`, the outcome was inactive.
Consider `O=C1c2c(O)ccc(O)c2C(=O)c2c(NCCNCCO)ccc(NCCNCCO)c21`, for which the “inhibition” value is 3.01%.
As for `COC(=O)COc1ccc2c(c1C)O/C(=C\c1ccco1)C2=O`, the “inhibition” value is 1%.
Same read-out and setting: to `O=C(O)COc1ccc(NC(=O)c2ccco2)cc1` belongs 15%.
Turning to `COc1ccc(NC(=O)c2ccc(-n3cccn3)nc2)cc1`, the result was inactive.
On to `COc1ccccc1C1CC(=O)Nc2c1c(=O)n(C)c(=O)n2C` (stereo not given), for which the “inhibition” value was 6.76%.
For the molecule `CC(=O)Nc1nnc(-c2c(-c3c(Cl)cccc3Cl)noc2C)o1`, the call was inactive.
In the case of `O=C(Nc1nnc(C2CC2)s1)c1ccc(S(=O)(=O)c2ccccc2)cc1`, the “inhibition” value is 7.68%.
`CC12CCC(C(=O)NCCN3CCCCC3)(CC1=O)C2(C)C` (stereo not given): the molecule was called inactive.
For `CC(C)C(C)NC(=O)COc1ccc(S(=O)(=O)N2CCOCC2)cc1Cl` (stereo not given), the result was inactive.
Consider `Clc1cccc(Cl)c1Cn1nnc(-c2cccs2)n1`, for which the molecule was classed as inactive.
In the case of `COc1ccc(N(C(=O)COc2ccccc2OC)S(=O)(=O)c2ccc(C)cc2)cc1`, the “inhibition” value is 2.73%.
For `O=C(CSc1nnnn1-c1ccccc1)Nc1nsc(-c2ccccc2)n1`, the “inhibition” value was 3.38%.
For the molecule `NC(=O)c1ccc(-n2nnnc2SCC(=O)Nc2ccccc2-c2ccccc2)cc1`, the “inhibition” value was 5.41%.
